Source: article PMC11006913
Changes are numbered by the printed parent chain.

Key:
Assay in all cases: PBM; 200 nM protein, PBS
Settings in all cases: dsDNA, one strand shown
NKX2-4 [1] = biological target: T1, NKX2-4 (Homo sapiens, UniProt Q9H2Z4 175-261, P217L)
T1 sequence: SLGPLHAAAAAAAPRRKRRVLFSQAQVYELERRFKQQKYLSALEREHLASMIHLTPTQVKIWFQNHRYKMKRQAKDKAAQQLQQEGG

NKX2-4 [2] = biological target: T2, NKX2-4 (Homo sapiens, UniProt Q9H2Z4 175-261, T231S)
T2 sequence: T1 sequence with L43P, T57S

NKX2-4 [3] = biological target: T3, NKX2-4 (Homo sapiens, UniProt Q9H2Z4 175-261)
T3 sequence: T1 sequence with L43P

NKX2-4 [4] = biological target: T4, NKX2-4 (Homo sapiens, UniProt Q9H2Z4 175-261, R246Q)
T4 sequence: T1 sequence with L43P, R72Q

| Sequence | binding signal (NKX2-4 [1]) | binding signal (NKX2-4 [2]) | binding signal (NKX2-4 [3]) | binding signal (NKX2-4 [4]) |
| --- | --- | --- | --- | --- |
| CGTTTGGC | 9.62 upbm affinity estimate (log intensity, higher = more binding, comparable within an allelic series) | 9.4 upbm affinity estimate (log intensity, higher = more binding, comparable within an allelic series) | 9.47 upbm affinity estimate (log intensity, higher = more binding, comparable within an allelic series) | 9.6 upbm affinity estimate (log intensity, higher = more binding, comparable within an allelic series) |
| ACTTAGCT | 11.7 upbm affinity estimate (log intensity, higher = more binding, comparable within an allelic series) | 11.8 upbm affinity estimate (log intensity, higher = more binding, comparable within an allelic series) | 11.5 upbm affinity estimate (log intensity, higher = more binding, comparable within an allelic series) | 11.9 upbm affinity estimate (log intensity, higher = more binding, comparable within an allelic series) |
| GAGTGCCA | 12.1 upbm affinity estimate (log intensity, higher = more binding, comparable within an allelic series) | 12.3 upbm affinity estimate (log intensity, higher = more binding, comparable within an allelic series) | 11.9 upbm affinity estimate (log intensity, higher = more binding, comparable within an allelic series) | 12.4 upbm affinity estimate (log intensity, higher = more binding, comparable within an allelic series) |
| CAACCGTC | 9.81 upbm affinity estimate (log intensity, higher = more binding, comparable within an allelic series) | 9.78 upbm affinity estimate (log intensity, higher = more binding, comparable within an allelic series) | 9.8 upbm affinity estimate (log intensity, higher = more binding, comparable within an allelic series) | 9.85 upbm affinity estimate (log intensity, higher = more binding, comparable within an allelic series) |
| CTCTTGAA | 12.5 upbm affinity estimate (log intensity, higher = more binding, comparable within an allelic series) | 12.8 upbm affinity estimate (log intensity, higher = more binding, comparable within an allelic series) | 12.3 upbm affinity estimate (log intensity, higher = more binding, comparable within an allelic series) | 13 upbm affinity estimate (log intensity, higher = more binding, comparable within an allelic series) |
| ATGCGTCC | 9.7 upbm affinity estimate (log intensity, higher = more binding, comparable within an allelic series) | 9.56 upbm affinity estimate (log intensity, higher = more binding, comparable within an allelic series) | 9.58 upbm affinity estimate (log intensity, higher = more binding, comparable within an allelic series) | 9.59 upbm affinity estimate (log intensity, higher = more binding, comparable within an allelic series) |
| CCGACGTC | 9.19 upbm affinity estimate (log intensity, higher = more binding, comparable within an allelic series) | 9.13 upbm affinity estimate (log intensity, higher = more binding, comparable within an allelic series) | 9.23 upbm affinity estimate (log intensity, higher = more binding, comparable within an allelic series) | 9.18 upbm affinity estimate (log intensity, higher = more binding, comparable within an allelic series) |
| GGCGTGCA | 9.59 upbm affinity estimate (log intensity, higher = more binding, comparable within an allelic series) | 9.54 upbm affinity estimate (log intensity, higher = more binding, comparable within an allelic series) | 9.62 upbm affinity estimate (log intensity, higher = more binding, comparable within an allelic series) | 9.63 upbm affinity estimate (log intensity, higher = more binding, comparable within an allelic series) |
| AACGCTGG | 9.65 upbm affinity estimate (log intensity, higher = more binding, comparable within an allelic series) | 9.71 upbm affinity estimate (log intensity, higher = more binding, comparable within an allelic series) | 9.67 upbm affinity estimate (log intensity, higher = more binding, comparable within an allelic series) | 9.82 upbm affinity estimate (log intensity, higher = more binding, comparable within an allelic series) |
| GCAAGTGC | 11.9 upbm affinity estimate (log intensity, higher = more binding, comparable within an allelic series) | 12.1 upbm affinity estimate (log intensity, higher = more binding, comparable within an allelic series) | 11.7 upbm affinity estimate (log intensity, higher = more binding, comparable within an allelic series) | 12.2 upbm affinity estimate (log intensity, higher = more binding, comparable within an allelic series) |
| CGGTCGTA | 9.63 upbm affinity estimate (log intensity, higher = more binding, comparable within an allelic series) | 9.64 upbm affinity estimate (log intensity, higher = more binding, comparable within an allelic series) | 9.66 upbm affinity estimate (log intensity, higher = more binding, comparable within an allelic series) | 9.81 upbm affinity estimate (log intensity, higher = more binding, comparable within an allelic series) |
| AAACCCCC | 9.69 upbm affinity estimate (log intensity, higher = more binding, comparable within an allelic series) | 9.77 upbm affinity estimate (log intensity, higher = more binding, comparable within an allelic series) | 9.71 upbm affinity estimate (log intensity, higher = more binding, comparable within an allelic series) | 9.65 upbm affinity estimate (log intensity, higher = more binding, comparable within an allelic series) |
| CGGCGTTA | 9.81 upbm affinity estimate (log intensity, higher = more binding, comparable within an allelic series) | 9.61 upbm affinity estimate (log intensity, higher = more binding, comparable within an allelic series) | 9.82 upbm affinity estimate (log intensity, higher = more binding, comparable within an allelic series) | 9.89 upbm affinity estimate (log intensity, higher = more binding, comparable within an allelic series) |
| CCCAGACG | 9.29 upbm affinity estimate (log intensity, higher = more binding, comparable within an allelic series) | 9.36 upbm affinity estimate (log intensity, higher = more binding, comparable within an allelic series) | 9.37 upbm affinity estimate (log intensity, higher = more binding, comparable within an allelic series) | 9.46 upbm affinity estimate (log intensity, higher = more binding, comparable within an allelic series) |
| AAAGAGGC | 11.7 upbm affinity estimate (log intensity, higher = more binding, comparable within an allelic series) | 11.9 upbm affinity estimate (log intensity, higher = more binding, comparable within an allelic series) | 11.6 upbm affinity estimate (log intensity, higher = more binding, comparable within an allelic series) | 11.9 upbm affinity estimate (log intensity, higher = more binding, comparable within an allelic series) |
| CTTCTCAA | 11.7 upbm affinity estimate (log intensity, higher = more binding, comparable within an allelic series) | 11.9 upbm affinity estimate (log intensity, higher = more binding, comparable within an allelic series) | 11.5 upbm affinity estimate (log intensity, higher = more binding, comparable within an allelic series) | 11.9 upbm affinity estimate (log intensity, higher = more binding, comparable within an allelic series) |
| AGTACTCA | 12.5 upbm affinity estimate (log intensity, higher = more binding, comparable within an allelic series) | 12.9 upbm affinity estimate (log intensity, higher = more binding, comparable within an allelic series) | 12.4 upbm affinity estimate (log intensity, higher = more binding, comparable within an allelic series) | 12.9 upbm affinity estimate (log intensity, higher = more binding, comparable within an allelic series) |
| GAGTACTC | 12.4 upbm affinity estimate (log intensity, higher = more binding, comparable within an allelic series) | 12.8 upbm affinity estimate (log intensity, higher = more binding, comparable within an allelic series) | 12.3 upbm affinity estimate (log intensity, higher = more binding, comparable within an allelic series) | 12.9 upbm affinity estimate (log intensity, higher = more binding, comparable within an allelic series) |

| Sequence | binding signal (NKX2-4 [1]) | binding signal (NKX2-4 [2]) | binding signal (NKX2-4 [3]) | binding signal (NKX2-4 [4]) |
| --- | --- | --- | --- | --- |
| CATCGCGA | 9.66 upbm affinity estimate (log intensity, higher = more binding, comparable within an allelic series) | 9.66 upbm affinity estimate (log intensity, higher = more binding, comparable within an allelic series) | 9.73 upbm affinity estimate (log intensity, higher = more binding, comparable within an allelic series) | 9.58 upbm affinity estimate (log intensity, higher = more binding, comparable within an allelic series) |
| CTCAAGCA | 11.8 upbm affinity estimate (log intensity, higher = more binding, comparable within an allelic series) | 12.1 upbm affinity estimate (log intensity, higher = more binding, comparable within an allelic series) | 11.8 upbm affinity estimate (log intensity, higher = more binding, comparable within an allelic series) | 12.2 upbm affinity estimate (log intensity, higher = more binding, comparable within an allelic series) |
| CCGCCACG | 9.92 upbm affinity estimate (log intensity, higher = more binding, comparable within an allelic series) | 9.9 upbm affinity estimate (log intensity, higher = more binding, comparable within an allelic series) | 9.94 upbm affinity estimate (log intensity, higher = more binding, comparable within an allelic series) | 9.94 upbm affinity estimate (log intensity, higher = more binding, comparable within an allelic series) |
| CCCTGCAG | 9.9 upbm affinity estimate (log intensity, higher = more binding, comparable within an allelic series) | 9.92 upbm affinity estimate (log intensity, higher = more binding, comparable within an allelic series) | 9.89 upbm affinity estimate (log intensity, higher = more binding, comparable within an allelic series) | 9.93 upbm affinity estimate (log intensity, higher = more binding, comparable within an allelic series) |
| CGGTTCCA | 9.98 upbm affinity estimate (log intensity, higher = more binding, comparable within an allelic series) | 9.95 upbm affinity estimate (log intensity, higher = more binding, comparable within an allelic series) | 9.92 upbm affinity estimate (log intensity, higher = more binding, comparable within an allelic series) | 10 upbm affinity estimate (log intensity, higher = more binding, comparable within an allelic series) |
| ATCCCTCC | 9.86 upbm affinity estimate (log intensity, higher = more binding, comparable within an allelic series) | 9.87 upbm affinity estimate (log intensity, higher = more binding, comparable within an allelic series) | 9.86 upbm affinity estimate (log intensity, higher = more binding, comparable within an allelic series) | 9.77 upbm affinity estimate (log intensity, higher = more binding, comparable within an allelic series) |
| ACGCCGCA | 9.67 upbm affinity estimate (log intensity, higher = more binding, comparable within an allelic series) | 9.65 upbm affinity estimate (log intensity, higher = more binding, comparable within an allelic series) | 9.64 upbm affinity estimate (log intensity, higher = more binding, comparable within an allelic series) | 9.74 upbm affinity estimate (log intensity, higher = more binding, comparable within an allelic series) |
| AGAGCACT | 12 upbm affinity estimate (log intensity, higher = more binding, comparable within an allelic series) | 12.3 upbm affinity estimate (log intensity, higher = more binding, comparable within an allelic series) | 11.9 upbm affinity estimate (log intensity, higher = more binding, comparable within an allelic series) | 12.3 upbm affinity estimate (log intensity, higher = more binding, comparable within an allelic series) |
| CCCGCAGG | 8.95 upbm affinity estimate (log intensity, higher = more binding, comparable within an allelic series) | 8.81 upbm affinity estimate (log intensity, higher = more binding, comparable within an allelic series) | 9.01 upbm affinity estimate (log intensity, higher = more binding, comparable within an allelic series) | 8.96 upbm affinity estimate (log intensity, higher = more binding, comparable within an allelic series) |
| ATCCGGCC | 9.77 upbm affinity estimate (log intensity, higher = more binding, comparable within an allelic series) | 9.8 upbm affinity estimate (log intensity, higher = more binding, comparable within an allelic series) | 9.79 upbm affinity estimate (log intensity, higher = more binding, comparable within an allelic series) | 9.9 upbm affinity estimate (log intensity, higher = more binding, comparable within an allelic series) |
| GCTATAGC | 9.92 upbm affinity estimate (log intensity, higher = more binding, comparable within an allelic series) | 9.98 upbm affinity estimate (log intensity, higher = more binding, comparable within an allelic series) | 9.84 upbm affinity estimate (log intensity, higher = more binding, comparable within an allelic series) | 9.91 upbm affinity estimate (log intensity, higher = more binding, comparable within an allelic series) |
| CCGGTCGC | 9.53 upbm affinity estimate (log intensity, higher = more binding, comparable within an allelic series) | 9.41 upbm affinity estimate (log intensity, higher = more binding, comparable within an allelic series) | 9.5 upbm affinity estimate (log intensity, higher = more binding, comparable within an allelic series) | 9.51 upbm affinity estimate (log intensity, higher = more binding, comparable within an allelic series) |
| CCCCGCCG | 9.51 upbm affinity estimate (log intensity, higher = more binding, comparable within an allelic series) | 9.45 upbm affinity estimate (log intensity, higher = more binding, comparable within an allelic series) | 9.54 upbm affinity estimate (log intensity, higher = more binding, comparable within an allelic series) | 9.57 upbm affinity estimate (log intensity, higher = more binding, comparable within an allelic series) |
| GCCCTTAA | 12 upbm affinity estimate (log intensity, higher = more binding, comparable within an allelic series) | 12.3 upbm affinity estimate (log intensity, higher = more binding, comparable within an allelic series) | 12 upbm affinity estimate (log intensity, higher = more binding, comparable within an allelic series) | 12.2 upbm affinity estimate (log intensity, higher = more binding, comparable within an allelic series) |
| ATACTTCA | 12.4 upbm affinity estimate (log intensity, higher = more binding, comparable within an allelic series) | 12.8 upbm affinity estimate (log intensity, higher = more binding, comparable within an allelic series) | 12.3 upbm affinity estimate (log intensity, higher = more binding, comparable within an allelic series) | 12.8 upbm affinity estimate (log intensity, higher = more binding, comparable within an allelic series) |
| CCACTCCA | 12.5 upbm affinity estimate (log intensity, higher = more binding, comparable within an allelic series) | 12.8 upbm affinity estimate (log intensity, higher = more binding, comparable within an allelic series) | 12.3 upbm affinity estimate (log intensity, higher = more binding, comparable within an allelic series) | 12.9 upbm affinity estimate (log intensity, higher = more binding, comparable within an allelic series) |
| CCAGTCAC | 9.45 upbm affinity estimate (log intensity, higher = more binding, comparable within an allelic series) | 9.51 upbm affinity estimate (log intensity, higher = more binding, comparable within an allelic series) | 9.45 upbm affinity estimate (log intensity, higher = more binding, comparable within an allelic series) | 9.44 upbm affinity estimate (log intensity, higher = more binding, comparable within an allelic series) |
| CAGGCATG | 9.76 upbm affinity estimate (log intensity, higher = more binding, comparable within an allelic series) | 9.76 upbm affinity estimate (log intensity, higher = more binding, comparable within an allelic series) | 9.66 upbm affinity estimate (log intensity, higher = more binding, comparable within an allelic series) | 9.82 upbm affinity estimate (log intensity, higher = more binding, comparable within an allelic series) |
